How the values were obtained:
Assay in all cases: DAPPL (digital affinity profiling via proximity ligation, sequencing); 10 mM Tris-HCl pH 7.5, 50 mM NaCl, 1 mM DTT, 4% glycerol, room temperature, 30 min; GST-TFs on glutathione beads, 16-mer random dsDNA library, 0.1% formaldehyde crosslink after washing; high values mean tight binding
[1] = target: T1, FLI1 (Homo sapiens, UniProt Q01543 1-452); conditions: protein: recombinant; tags: N-terminal GST; dsDNA, one strand shown
T1 sequence: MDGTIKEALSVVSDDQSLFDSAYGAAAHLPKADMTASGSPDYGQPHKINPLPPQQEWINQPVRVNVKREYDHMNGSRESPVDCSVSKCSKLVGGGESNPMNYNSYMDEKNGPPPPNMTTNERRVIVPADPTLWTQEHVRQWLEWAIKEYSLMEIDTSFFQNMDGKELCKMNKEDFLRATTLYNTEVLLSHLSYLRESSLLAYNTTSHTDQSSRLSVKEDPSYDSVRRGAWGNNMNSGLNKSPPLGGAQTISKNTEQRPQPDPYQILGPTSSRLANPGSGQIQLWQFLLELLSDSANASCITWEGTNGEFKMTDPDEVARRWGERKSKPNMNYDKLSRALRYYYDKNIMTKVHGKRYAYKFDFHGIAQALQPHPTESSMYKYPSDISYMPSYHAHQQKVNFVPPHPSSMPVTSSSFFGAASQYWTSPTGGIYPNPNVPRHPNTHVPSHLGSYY
Summary of the method: (§1)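 Binding signal is given per hexamer as its read frequency for a factor divided by its frequency in the tag-only sample. GST-fused human transcription factors were expressed in yeast, captured on glutathione beads, barcoded with DNA and pooled with that sample, then incubated with 200 nmole of a 16-mer random double-stranded DNA library in Tris/NaCl/DTT/glycerol buffer for 30 min at room temperature. The pools were then washed, crosslinked, proximity-ligated, amplified by PCR and sequenced on an Illumina NextSeq500.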

[2] = target: T2, ELK1 (Homo sapiens, UniProt P19419 1-428); conditions: protein: recombinant; tags: N-terminal GST; dsDNA, one strand shown
T2 sequence: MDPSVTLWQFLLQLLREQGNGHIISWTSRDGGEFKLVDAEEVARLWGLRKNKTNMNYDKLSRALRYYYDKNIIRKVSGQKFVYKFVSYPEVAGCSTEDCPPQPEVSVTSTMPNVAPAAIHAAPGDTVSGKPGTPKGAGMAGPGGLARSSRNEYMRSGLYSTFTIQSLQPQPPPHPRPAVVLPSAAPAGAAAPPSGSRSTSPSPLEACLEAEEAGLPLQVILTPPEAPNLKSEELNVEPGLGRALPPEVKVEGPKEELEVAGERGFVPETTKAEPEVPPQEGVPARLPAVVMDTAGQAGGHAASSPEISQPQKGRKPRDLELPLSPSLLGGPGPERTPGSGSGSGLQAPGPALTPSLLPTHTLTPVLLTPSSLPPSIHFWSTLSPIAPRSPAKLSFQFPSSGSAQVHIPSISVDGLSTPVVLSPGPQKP
Summary of the method: as §1

[3] = target: T3, GABPA (Homo sapiens, UniProt Q06546 1-454); conditions: protein: recombinant; tags: N-terminal GST; dsDNA, one strand shown
T3 sequence: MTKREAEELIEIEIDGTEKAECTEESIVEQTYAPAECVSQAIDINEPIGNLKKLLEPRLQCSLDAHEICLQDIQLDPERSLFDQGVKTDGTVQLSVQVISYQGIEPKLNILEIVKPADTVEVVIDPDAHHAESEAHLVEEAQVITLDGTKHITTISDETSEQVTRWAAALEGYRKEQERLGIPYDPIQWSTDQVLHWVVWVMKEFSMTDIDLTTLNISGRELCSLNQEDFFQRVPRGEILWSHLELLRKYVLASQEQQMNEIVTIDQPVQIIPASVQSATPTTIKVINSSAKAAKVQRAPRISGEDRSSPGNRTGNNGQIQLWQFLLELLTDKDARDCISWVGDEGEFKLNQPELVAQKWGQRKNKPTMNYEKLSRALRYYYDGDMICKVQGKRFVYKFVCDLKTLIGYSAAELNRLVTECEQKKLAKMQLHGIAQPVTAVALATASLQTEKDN
Summary of the method: as §1

[4] = target: T4, ERG (Homo sapiens, UniProt P11308 1-479); conditions: protein: recombinant; tags: N-terminal GST; dsDNA, one strand shown
T4 sequence: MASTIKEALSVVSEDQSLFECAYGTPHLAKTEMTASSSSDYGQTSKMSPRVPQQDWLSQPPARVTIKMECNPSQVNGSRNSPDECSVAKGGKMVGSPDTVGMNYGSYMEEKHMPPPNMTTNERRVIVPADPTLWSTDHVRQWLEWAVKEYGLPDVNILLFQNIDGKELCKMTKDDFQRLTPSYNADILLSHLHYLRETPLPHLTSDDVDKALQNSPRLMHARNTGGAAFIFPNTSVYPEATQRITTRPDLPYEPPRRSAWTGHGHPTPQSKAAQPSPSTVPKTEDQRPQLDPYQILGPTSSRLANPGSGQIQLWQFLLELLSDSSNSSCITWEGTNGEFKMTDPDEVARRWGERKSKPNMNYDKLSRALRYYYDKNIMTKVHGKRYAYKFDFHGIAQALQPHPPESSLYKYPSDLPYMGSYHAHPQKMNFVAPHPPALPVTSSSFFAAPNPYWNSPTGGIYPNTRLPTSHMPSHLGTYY
Summary of the method: as §1

[5] = target: ELF1 (Homo sapiens, UniProt P32519 1-619); conditions: protein: recombinant; tags: N-terminal GST; dsDNA, one strand shown
Summary of the method: as §1

[6] = target: T5, EHF (Homo sapiens, UniProt Q9NZC4 1-300); conditions: protein: recombinant; tags: N-terminal GST; dsDNA, one strand shown
T5 sequence: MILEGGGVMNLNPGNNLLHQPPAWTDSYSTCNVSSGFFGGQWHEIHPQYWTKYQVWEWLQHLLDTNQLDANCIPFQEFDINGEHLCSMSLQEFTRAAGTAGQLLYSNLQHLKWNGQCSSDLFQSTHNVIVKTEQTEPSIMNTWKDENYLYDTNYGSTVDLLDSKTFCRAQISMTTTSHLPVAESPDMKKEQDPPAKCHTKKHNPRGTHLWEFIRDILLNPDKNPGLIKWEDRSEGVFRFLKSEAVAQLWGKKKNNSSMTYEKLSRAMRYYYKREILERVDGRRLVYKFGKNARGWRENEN
Summary of the method: as §1

[7] = target: SPI1 (Homo sapiens, UniProt P17947 1-270); conditions: protein: recombinant; tags: N-terminal GST; dsDNA, one strand shown
Summary of the method: as §1

[8] = target: SPIB (Homo sapiens, UniProt Q01892 1-262); conditions: protein: recombinant; tags: N-terminal GST; dsDNA, one strand shown
Summary of the method: as §1

[9] = target: T6, ELK3 (Homo sapiens, UniProt P41970 1-407); conditions: protein: recombinant; tags: N-terminal GST; dsDNA, one strand shown
T6 sequence: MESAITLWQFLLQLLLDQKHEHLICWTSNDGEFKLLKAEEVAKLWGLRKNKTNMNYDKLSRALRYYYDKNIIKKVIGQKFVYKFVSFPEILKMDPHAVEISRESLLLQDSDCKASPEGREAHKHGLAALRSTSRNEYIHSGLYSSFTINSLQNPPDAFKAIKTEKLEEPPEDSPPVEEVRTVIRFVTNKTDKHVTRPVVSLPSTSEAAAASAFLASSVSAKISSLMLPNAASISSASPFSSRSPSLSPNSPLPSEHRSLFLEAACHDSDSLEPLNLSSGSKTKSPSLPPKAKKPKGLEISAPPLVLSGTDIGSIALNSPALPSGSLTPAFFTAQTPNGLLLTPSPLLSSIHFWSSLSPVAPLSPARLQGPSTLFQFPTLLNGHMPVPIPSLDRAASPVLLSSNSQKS
Summary of the method: as §1

[10] = target: T7, FEV (Homo sapiens, UniProt Q99581 1-238); conditions: protein: recombinant; tags: N-terminal GST; dsDNA, one strand shown
T7 sequence: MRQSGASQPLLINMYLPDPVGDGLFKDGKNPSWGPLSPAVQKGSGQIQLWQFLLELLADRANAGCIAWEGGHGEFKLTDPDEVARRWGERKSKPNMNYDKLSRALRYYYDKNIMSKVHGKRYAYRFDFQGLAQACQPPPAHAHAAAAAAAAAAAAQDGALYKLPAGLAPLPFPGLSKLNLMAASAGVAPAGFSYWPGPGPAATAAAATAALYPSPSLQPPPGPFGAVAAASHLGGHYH
Summary of the method: as §1

[11] = target: ETV5 (Homo sapiens, UniProt P41161 1-510); conditions: protein: recombinant; tags: N-terminal GST; dsDNA, one strand shown
Summary of the method: as §1

[12] = target: HSF1 (Homo sapiens, UniProt Q00613 1-529); conditions: protein: recombinant; tags: N-terminal GST; chain copies: 3; dsDNA, one strand shown
Summary of the method: as §1

[13] = target: T8, SPIC (Homo sapiens, UniProt Q8N5J4 1-248); conditions: protein: recombinant; tags: N-terminal GST; dsDNA, one strand shown
T8 sequence: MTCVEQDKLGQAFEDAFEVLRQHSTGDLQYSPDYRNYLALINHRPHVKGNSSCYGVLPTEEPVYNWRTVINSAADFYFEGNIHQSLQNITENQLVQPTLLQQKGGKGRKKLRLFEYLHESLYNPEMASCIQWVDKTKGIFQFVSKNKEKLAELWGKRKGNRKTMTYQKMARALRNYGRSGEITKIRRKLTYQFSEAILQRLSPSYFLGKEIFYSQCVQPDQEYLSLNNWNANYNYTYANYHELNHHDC
Summary of the method: as §1

[14] = target: ELF4 (Homo sapiens, UniProt Q99607 1-663); conditions: protein: recombinant; tags: N-terminal GST; dsDNA, one strand shown
Summary of the method: as §1

[15] = target: T9, ELK4 (Homo sapiens, UniProt P28324-2 1-405); conditions: protein: recombinant; tags: N-terminal GST; dsDNA, one strand shown
T9 sequence: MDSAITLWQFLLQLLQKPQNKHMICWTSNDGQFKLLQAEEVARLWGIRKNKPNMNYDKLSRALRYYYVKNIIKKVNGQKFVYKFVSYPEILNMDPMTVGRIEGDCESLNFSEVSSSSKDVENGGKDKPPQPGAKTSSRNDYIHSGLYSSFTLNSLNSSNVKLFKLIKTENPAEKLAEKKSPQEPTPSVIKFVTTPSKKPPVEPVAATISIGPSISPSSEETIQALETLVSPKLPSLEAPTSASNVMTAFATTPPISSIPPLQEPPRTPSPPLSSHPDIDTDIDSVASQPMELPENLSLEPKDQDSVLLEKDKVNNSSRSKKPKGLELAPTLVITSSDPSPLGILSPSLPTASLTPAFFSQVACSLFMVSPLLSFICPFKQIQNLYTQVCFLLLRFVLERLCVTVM
Summary of the method: as §1

[16] = target: T10, ETV2 (Homo sapiens, UniProt O00321 1-342); conditions: protein: recombinant; tags: N-terminal GST; dsDNA, one strand shown
T10 sequence: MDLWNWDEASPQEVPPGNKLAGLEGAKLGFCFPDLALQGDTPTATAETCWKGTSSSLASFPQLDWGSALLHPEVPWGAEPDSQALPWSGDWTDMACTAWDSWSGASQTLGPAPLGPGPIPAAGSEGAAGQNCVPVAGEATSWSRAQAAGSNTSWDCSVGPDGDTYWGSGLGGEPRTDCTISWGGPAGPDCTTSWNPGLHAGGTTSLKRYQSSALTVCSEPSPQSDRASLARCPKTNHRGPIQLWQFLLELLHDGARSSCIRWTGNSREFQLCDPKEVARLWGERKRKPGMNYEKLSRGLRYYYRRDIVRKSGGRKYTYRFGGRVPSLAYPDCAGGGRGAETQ
Summary of the method: as §1

[17] = target: T11, ELF3 (Homo sapiens, UniProt P78545 1-371); conditions: protein: recombinant; tags: N-terminal GST; dsDNA, one strand shown
T11 sequence: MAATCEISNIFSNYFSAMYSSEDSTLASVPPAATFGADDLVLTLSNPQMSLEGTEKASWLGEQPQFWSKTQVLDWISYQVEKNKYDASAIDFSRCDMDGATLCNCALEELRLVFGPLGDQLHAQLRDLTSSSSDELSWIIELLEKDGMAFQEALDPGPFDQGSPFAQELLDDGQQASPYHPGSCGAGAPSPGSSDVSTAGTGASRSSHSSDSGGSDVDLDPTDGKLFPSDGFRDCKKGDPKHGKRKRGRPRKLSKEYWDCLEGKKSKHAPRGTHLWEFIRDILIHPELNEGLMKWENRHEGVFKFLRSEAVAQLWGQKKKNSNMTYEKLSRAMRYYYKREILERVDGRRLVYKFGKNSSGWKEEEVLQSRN
Summary of the method: as §1

[18] = target: CRX (Homo sapiens, UniProt O43186 1-299); conditions: protein: recombinant; tags: N-terminal GST; dsDNA, one strand shown
Summary of the method: as §1

[19] = target: ETV1 (Homo sapiens, UniProt P50549 1-477); conditions: protein: recombinant; tags: N-terminal GST; dsDNA, one strand shown
Summary of the method: as §1

Chain of CRX (O43186 whole entry): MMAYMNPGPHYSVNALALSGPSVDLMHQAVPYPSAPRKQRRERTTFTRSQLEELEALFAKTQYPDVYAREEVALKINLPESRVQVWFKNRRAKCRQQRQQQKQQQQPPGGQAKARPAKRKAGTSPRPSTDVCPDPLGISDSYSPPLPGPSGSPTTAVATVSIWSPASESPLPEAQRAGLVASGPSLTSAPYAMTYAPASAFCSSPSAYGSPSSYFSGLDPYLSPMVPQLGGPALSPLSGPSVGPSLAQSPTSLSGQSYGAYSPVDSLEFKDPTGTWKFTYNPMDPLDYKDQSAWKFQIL
Chain of HSF1 (Q00613 whole entry): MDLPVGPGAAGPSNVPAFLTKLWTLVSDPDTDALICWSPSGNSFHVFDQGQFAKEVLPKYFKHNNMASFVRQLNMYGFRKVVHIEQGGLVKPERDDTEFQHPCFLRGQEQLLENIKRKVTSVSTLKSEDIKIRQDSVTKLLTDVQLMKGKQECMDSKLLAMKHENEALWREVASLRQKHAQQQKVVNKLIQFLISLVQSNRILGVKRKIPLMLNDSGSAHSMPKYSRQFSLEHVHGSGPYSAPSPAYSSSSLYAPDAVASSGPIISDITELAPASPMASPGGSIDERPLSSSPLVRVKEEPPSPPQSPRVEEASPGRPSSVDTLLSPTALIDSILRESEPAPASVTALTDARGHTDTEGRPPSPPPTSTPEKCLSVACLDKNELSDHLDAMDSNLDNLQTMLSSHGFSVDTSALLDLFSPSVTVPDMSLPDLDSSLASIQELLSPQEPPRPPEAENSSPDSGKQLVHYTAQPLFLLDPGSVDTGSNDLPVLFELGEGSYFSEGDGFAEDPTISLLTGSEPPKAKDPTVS
Chain of ETV1 (P50549 whole entry): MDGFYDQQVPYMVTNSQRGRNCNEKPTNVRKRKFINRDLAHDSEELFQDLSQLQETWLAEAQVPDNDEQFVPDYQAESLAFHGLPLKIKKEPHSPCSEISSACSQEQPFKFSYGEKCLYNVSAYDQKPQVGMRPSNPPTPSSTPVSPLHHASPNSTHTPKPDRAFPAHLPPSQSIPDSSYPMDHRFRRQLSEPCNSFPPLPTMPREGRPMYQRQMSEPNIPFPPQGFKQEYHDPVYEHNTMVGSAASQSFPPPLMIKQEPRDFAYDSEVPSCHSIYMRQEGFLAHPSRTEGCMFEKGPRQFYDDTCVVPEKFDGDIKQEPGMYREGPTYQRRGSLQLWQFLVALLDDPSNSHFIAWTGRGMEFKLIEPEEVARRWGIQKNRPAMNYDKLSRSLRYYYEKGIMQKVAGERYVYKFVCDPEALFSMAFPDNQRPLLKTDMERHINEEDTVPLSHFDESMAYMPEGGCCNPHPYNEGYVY
Chain of ELF1 (P32519 whole entry): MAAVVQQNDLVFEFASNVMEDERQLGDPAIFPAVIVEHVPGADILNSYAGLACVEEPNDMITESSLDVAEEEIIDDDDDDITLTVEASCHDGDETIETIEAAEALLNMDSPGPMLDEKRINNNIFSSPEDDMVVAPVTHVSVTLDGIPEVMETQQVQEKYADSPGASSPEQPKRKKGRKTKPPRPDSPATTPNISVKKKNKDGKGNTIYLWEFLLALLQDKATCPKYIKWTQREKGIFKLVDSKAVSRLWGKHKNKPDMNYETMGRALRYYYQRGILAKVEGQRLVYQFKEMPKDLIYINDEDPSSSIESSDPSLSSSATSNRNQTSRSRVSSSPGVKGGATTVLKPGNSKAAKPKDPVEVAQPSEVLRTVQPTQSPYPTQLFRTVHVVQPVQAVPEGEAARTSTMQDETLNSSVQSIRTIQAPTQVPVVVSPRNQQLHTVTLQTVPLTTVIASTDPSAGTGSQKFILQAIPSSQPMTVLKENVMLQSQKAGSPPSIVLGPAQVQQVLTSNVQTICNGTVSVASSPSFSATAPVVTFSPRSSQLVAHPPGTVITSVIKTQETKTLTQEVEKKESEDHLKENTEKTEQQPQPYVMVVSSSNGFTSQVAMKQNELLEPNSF
Chain of ELF4 (Q99607 whole entry): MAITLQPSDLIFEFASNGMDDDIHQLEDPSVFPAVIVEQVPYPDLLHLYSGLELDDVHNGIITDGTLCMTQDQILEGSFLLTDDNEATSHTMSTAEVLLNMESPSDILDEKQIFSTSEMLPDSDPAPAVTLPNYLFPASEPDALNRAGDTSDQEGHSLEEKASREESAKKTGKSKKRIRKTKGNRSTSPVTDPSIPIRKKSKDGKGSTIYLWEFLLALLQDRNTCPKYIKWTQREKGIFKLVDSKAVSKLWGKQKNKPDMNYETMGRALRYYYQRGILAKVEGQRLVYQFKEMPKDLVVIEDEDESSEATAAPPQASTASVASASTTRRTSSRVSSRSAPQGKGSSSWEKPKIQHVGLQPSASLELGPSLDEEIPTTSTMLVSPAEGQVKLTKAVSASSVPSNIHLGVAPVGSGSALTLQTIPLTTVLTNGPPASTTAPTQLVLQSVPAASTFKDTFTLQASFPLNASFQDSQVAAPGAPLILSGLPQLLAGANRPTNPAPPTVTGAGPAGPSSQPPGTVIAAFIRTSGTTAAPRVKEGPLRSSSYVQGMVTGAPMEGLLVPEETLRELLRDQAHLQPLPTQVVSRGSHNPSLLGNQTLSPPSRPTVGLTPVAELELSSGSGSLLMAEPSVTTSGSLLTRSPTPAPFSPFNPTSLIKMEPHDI
Chain of SPIB (Q01892 whole entry): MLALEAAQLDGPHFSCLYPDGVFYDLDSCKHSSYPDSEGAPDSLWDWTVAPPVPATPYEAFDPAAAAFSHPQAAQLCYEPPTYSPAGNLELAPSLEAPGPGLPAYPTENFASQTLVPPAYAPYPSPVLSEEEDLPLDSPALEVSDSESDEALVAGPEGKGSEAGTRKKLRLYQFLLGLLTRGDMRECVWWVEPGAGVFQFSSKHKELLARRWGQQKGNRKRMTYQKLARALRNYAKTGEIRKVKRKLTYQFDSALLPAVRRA
Chain of ETV5 (P41161 whole entry): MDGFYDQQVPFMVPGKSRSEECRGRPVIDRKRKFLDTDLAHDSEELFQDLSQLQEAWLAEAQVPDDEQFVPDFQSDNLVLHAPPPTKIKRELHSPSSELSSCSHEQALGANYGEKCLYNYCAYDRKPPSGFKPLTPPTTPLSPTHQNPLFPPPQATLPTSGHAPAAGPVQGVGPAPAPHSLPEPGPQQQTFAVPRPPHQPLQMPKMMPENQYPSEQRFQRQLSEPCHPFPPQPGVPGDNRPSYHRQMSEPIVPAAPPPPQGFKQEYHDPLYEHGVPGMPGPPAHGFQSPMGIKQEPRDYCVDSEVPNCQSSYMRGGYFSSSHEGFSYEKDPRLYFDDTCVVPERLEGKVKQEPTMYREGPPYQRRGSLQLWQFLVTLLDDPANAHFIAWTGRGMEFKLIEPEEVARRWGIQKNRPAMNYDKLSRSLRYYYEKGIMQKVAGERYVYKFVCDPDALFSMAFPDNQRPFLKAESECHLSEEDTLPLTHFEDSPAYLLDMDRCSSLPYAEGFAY

ACTATA
binding signal [1]: 1.37 fold enrichment (6-mer frequency, TF over GST control) | binding signal [2]: 1.28 fold enrichment (6-mer frequency, TF over GST control) | binding signal [3]: 1.33 fold enrichment (6-mer frequency, TF over GST control) | binding signal [4]: 1.31 fold enrichment (6-mer frequency, TF over GST control) | binding signal [5]: 1.33 fold enrichment (6-mer frequency, TF over GST control) | binding signal [6]: 1.29 fold enrichment (6-mer frequency, TF over GST control) | binding signal [7]: 1.43 fold enrichment (6-mer frequency, TF over GST control) | binding signal [8]: 1.28 fold enrichment (6-mer frequency, TF over GST control) | binding signal [9]: 1.29 fold enrichment (6-mer frequency, TF over GST control) | binding signal [10]: 1.29 fold enrichment (6-mer frequency, TF over GST control) | binding signal [11]: 1.33 fold enrichment (6-mer frequency, TF over GST control) | binding signal [12]: 1.26 fold enrichment (6-mer frequency, TF over GST control) | binding signal [13]: 1.26 fold enrichment (6-mer frequency, TF over GST control) | binding signal [14]: 1.3 fold enrichment (6-mer frequency, TF over GST control) | binding signal [15]: 1.42 fold enrichment (6-mer frequency, TF over GST control) | binding signal [16]: 1.3 fold enrichment (6-mer frequency, TF over GST control) | binding signal [17]: 1.38 fold enrichment (6-mer frequency, TF over GST control) | binding signal [18]: 1.4 fold enrichment (6-mer frequency, TF over GST control) | binding signal [19]: 1.26 fold enrichment (6-mer frequency, TF over GST control)

Reference: paper PMC7862700, “An all-to-all approach to the identification of sequence-specific readers for epigenetic DNA modifications on cytosine”
